Assay outcomes from PubChem.
MITF inh: human MITF inhibition, primary screen. O75030. AlphaScreen MITF homodimerization, bead proximity signal. inhibition, % at 2.6 µM. 650,000 compounds, 0.91% hits. AID 1259374; in the data active = inhibition above about 50%
GPR151 activ: human GPR151 activation; PathHunter beta-arrestin GPR151 cells, luminescence; activation, % at 11.2 µM; 650,000 compounds, 1% hits; in the data active = activation above about 4.9%
Target sequence (Q8TDV0 whole entry, looked up): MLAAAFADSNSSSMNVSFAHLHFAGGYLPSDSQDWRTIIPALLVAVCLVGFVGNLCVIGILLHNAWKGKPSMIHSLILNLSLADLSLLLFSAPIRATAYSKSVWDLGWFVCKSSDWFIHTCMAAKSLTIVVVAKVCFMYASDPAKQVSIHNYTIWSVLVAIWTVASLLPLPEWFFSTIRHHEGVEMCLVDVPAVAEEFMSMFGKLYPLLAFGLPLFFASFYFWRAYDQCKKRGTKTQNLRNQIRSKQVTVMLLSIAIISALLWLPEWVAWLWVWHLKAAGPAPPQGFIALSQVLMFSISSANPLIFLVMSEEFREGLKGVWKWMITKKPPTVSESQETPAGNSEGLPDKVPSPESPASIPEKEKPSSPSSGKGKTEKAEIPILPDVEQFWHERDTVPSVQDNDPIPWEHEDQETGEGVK
TEAD-YAP block: TEAD-YAP interaction inhibition. 640,000 compounds, 1.4% hits. inhibition, % at 9.12 µM. HEK-TIYL cells, TEAD-Gal4/YAP UAS-luciferase luminescence. AID 1259422; in the data active = inhibition above about 32%
FBW7 activator: human FBW7 E3 ligase activation, primary screen; AID 1259310; AlphaScreen FBW7–phospho-cyclin E peptide binding, activator screen; 650,000 compounds, 0.13% hits; normalized activity (activation), % at 26.1 µM; in the data active = normalized activity above about 1.9%;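 also: purified mutant Fbw7 with reduced substrate affinity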
GPR151 conf act: human GPR151 activation, confirmation screen. 6,700 tested, under 10 active. shares compounds with GPR151 activ. activation, % at 11.2 µM. AID 1508609. GPR151 PathHunter beta-arrestin cells, luminescence, 90 min; % of EA-reagent control over plate median;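 active = mean percent activation across replicates above the confirmation screen cutoff of 4.91%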
GPR119 counter: activates human GPR119 in a GPR151 counter-screen | 6,700 compounds, 0.3% hits | GPR119 PathHunter beta-arrestin cells, luminescence, 90 min; 0 = compound-well median, 100 = enzyme-acceptor control | activation, % at 11.2 µM | shares compounds with GPR151 activ;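 active = mean percent activation in the counterscreen above 29.09%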;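 also: counterscreen on off-target GPR119 to flag nonselective hits from the GPR151 activator screen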
Hits are given with their value; ! = repeats disagree. An excerpt weighted towards active compounds, which were near 3.5% of everything screened.

For Cn1nnc2c(N3CCN(C(=O)COc4ccc5ccccc5c4)CC3)ncnc21 the results were MITF inh inactive, GPR151 activ 5.1, TEAD-YAP block inactive, FBW7 activator inactive, GPR151 conf act inactive and GPR119 counter inactive.
O=C(NCc1ccccc1)C(c1cccs1)N(Cc1cccs1)C(=O)c1cnccn1 (stereo unspecified) was read as MITF inh inactive, GPR151 activ inactive, TEAD-YAP block inactive and FBW7 activator inactive.
Screening O=C(Nc1ccc(I)cc1)Nc1ccc2c(c1)OCO2 returned MITF inh inactive, GPR151 activ 5.8, TEAD-YAP block inactive, FBW7 activator inactive, GPR151 conf act inactive and GPR119 counter inactive.
`O=C(Nc1ccccc1)OCC1CCCO1` (stereo unspecified) gave MITF inh inactive, GPR151 activ 10.6, TEAD-YAP block inactive, FBW7 activator inactive, GPR151 conf act inactive and GPR119 counter inactive.
For COC(=O)c1ccccc1N(Cc1ccccc1)S(=O)(=O)c1ccc(C)cc1 the results were MITF inh inactive, GPR151 activ inactive, TEAD-YAP block inactive and FBW7 activator inactive.
CC(C)n1c(Nc2ccc3ncccc3c2)nc2c(NCCN3CCOCC3)ncnc21 was read as MITF inh inactive, GPR151 activ 6.4, TEAD-YAP block inactive, FBW7 activator inactive, GPR151 conf act inactive and GPR119 counter inactive.
Cc1ccc(S(=O)(=O)N2CCN3C(=O)[C@@H](CC(C)C)NC(=O)[C@H]3C2)cc1 was read as MITF inh inactive, GPR151 activ inactive, TEAD-YAP block inactive and FBW7 activator inactive.
CC(=O)c1ccc(Cc2cnc(N)s2)cc1 was read as MITF inh inactive, GPR151 activ 8.9, TEAD-YAP block inactive, FBW7 activator inactive, GPR151 conf act inactive and GPR119 counter inactive.
CN(C)S(=O)(=O)c1ccc(C(=O)CSc2n[nH]c(N)n2)cc1 was read as MITF inh inactive, GPR151 activ 9.6, TEAD-YAP block inactive, FBW7 activator inactive, GPR151 conf act inactive and GPR119 counter inactive.
Screening CC(Cc1cccnc1)NC(=O)COc1ccc(N2CCN(C3CCCCC3)CC2)nn1 (stereo unspecified) returned MITF inh inactive, GPR151 activ inactive, TEAD-YAP block inactive and FBW7 activator inactive.
COc1ccc(CCNc2ncnc3c2nc(N2CCOCC2)n3C(C)C)cc1 was read as MITF inh inactive, GPR151 activ inactive, TEAD-YAP block inactive and FBW7 activator inactive.
CCCOc1ccc(C2Oc3ccc(Br)cc3C3CC(c4ccccc4)=NN32)cc1 (stereo unspecified) was read as MITF inh inactive, GPR151 activ inactive, TEAD-YAP block inactive and FBW7 activator inactive.
For O=c1c2cnn(-c3ccccc3)c2nc(Cc2ccccc2)n1-c1cccc2ccccc12 the results were MITF inh inactive, GPR151 activ inactive, TEAD-YAP block inactive and FBW7 activator inactive.
CCOC(=O)c1ccc(-n2c(C)cn3c4c(=O)n(CCC(C)C)c(=O)n(C)c4nc23)cc1 was read as MITF inh inactive, GPR151 activ 5.1, TEAD-YAP block inactive, FBW7 activator inactive, GPR151 conf act inactive and GPR119 counter inactive.
For CN(C)c1ccc(/C=C(\C#N)c2nn(-c3ccccc3)c(N)c2C#N)cc1[N+](=O)[O-] the results were MITF inh inactive, GPR151 activ inactive, TEAD-YAP block inactive and FBW7 activator inactive.
For Cc1ccc(F)cc1NC(=O)N[C@H]1C[C@H]2C(=O)N[C@@H]([C@@H](C)O)C(=O)N2C1 the results were MITF inh inactive, GPR151 activ inactive, TEAD-YAP block inactive and FBW7 activator inactive.
Screening COc1ccccc1NC(=O)Nc1nnc(CSc2ccccc2)s1 returned MITF inh inactive, GPR151 activ inactive, TEAD-YAP block inactive and FBW7 activator inactive.
Cc1ccc(C2=CC(c3ccccc3)n3nnnc3N2)cc1 (stereo unspecified) was read as MITF inh inactive, GPR151 activ 7.3, TEAD-YAP block inactive, FBW7 activator inactive, GPR151 conf act inactive and GPR119 counter inactive.
For Cn1c(=O)n(CC(=O)NCCc2ccccc2)c2cccnc21 the results were MITF inh inactive, GPR151 activ inactive, TEAD-YAP block inactive and FBW7 activator inactive.
For CCN(CC)C(=O)c1sc(NC(=S)NCc2ccco2)c(C(=O)OC)c1C the results were MITF inh inactive, GPR151 activ 11.3, TEAD-YAP block inactive, FBW7 activator inactive, GPR151 conf act inactive and GPR119 counter inactive.
Screening CCS(=O)(=O)N1CCN(Cc2cc(OC)c(OC)cc2OC)CC1 returned MITF inh inactive, GPR151 activ inactive, TEAD-YAP block inactive and FBW7 activator inactive.
Screening COc1ccc(CCNC(=O)CN2N=C(c3ccc(C)cc3)CCC2=O)cc1OC returned MITF inh inactive, GPR151 activ 6.7, TEAD-YAP block inactive, FBW7 activator inactive, GPR151 conf act inactive and GPR119 counter inactive.
CCCCC(C)NC(=O)C1CC(=O)N(c2ccc(OCC)cc2)C1 (stereo unspecified) was read as MITF inh inactive, GPR151 activ 5.5, TEAD-YAP block inactive, FBW7 activator inactive, GPR151 conf act inactive and GPR119 counter inactive.
For Cc1ccc(NC(=O)COc2ccc(C(C)C)cc2)cc1 the results were MITF inh inactive, GPR151 activ 6.4, TEAD-YAP block inactive, FBW7 activator inactive, GPR151 conf act inactive and GPR119 counter inactive.
Screening O=C(c1ccncc1)N(c1ccc2oc(=O)sc2c1)S(=O)(=O)c1cccs1 returned MITF inh inactive, GPR151 activ inactive, TEAD-YAP block inactive and FBW7 activator inactive.
`CCCC1(C)N=C(c2ccc(CC)cc2)CC(c2cc(Br)ccc2O)N1` (stereo unspecified) gave MITF inh inactive, GPR151 activ 11, TEAD-YAP block inactive, FBW7 activator inactive, GPR151 conf act inactive and GPR119 counter inactive.
For CCOCCCNCc1ccccc1F the results were MITF inh inactive, GPR151 activ 5.2, TEAD-YAP block inactive, FBW7 activator inactive, GPR151 conf act inactive and GPR119 counter inactive.
`OCCNCCCCOc1cccc(Cl)c1Cl` gave MITF inh inactive, GPR151 activ inactive, TEAD-YAP block inactive and FBW7 activator inactive.
Screening Cc1nn(-c2ccccn2)c2c1C(=O)CC(C)(C)C2Br (stereo unspecified) returned MITF inh inactive, GPR151 activ 5.8, TEAD-YAP block inactive, FBW7 activator inactive, GPR151 conf act inactive and GPR119 counter inactive.
For O=C(NC1=Nc2cccc3cccc1c23)c1ccc([N+](=O)[O-])cc1 the results were MITF inh inactive, GPR151 activ 5.5, TEAD-YAP block inactive, FBW7 activator inactive, GPR151 conf act inactive and GPR119 counter inactive.
COc1ccc(S(=O)(=O)NCCOC23CC4CC(CC(C4)C2)C3)cc1C was read as MITF inh inactive, GPR151 activ 5.3, TEAD-YAP block inactive, FBW7 activator inactive, GPR151 conf act inactive and GPR119 counter inactive.
`COc1cccc(-n2c(SCC(=O)N3CCc4ccccc43)nnc2-c2cccnc2)c1` gave MITF inh inactive, GPR151 activ inactive, TEAD-YAP block inactive and FBW7 activator inactive.
